Records with an inconclusive call do not appear. The source made the active and inactive calls. Calls follow the shape of the dose curve; as a rule, active = well fitted inhibition curve with a large enough effect in the signal ratio in the repeat runs (not every such curve was filed as active); inconclusive = weak or mixed curves, or effect the other way; inactive = no such curve, though single readings can be large or run the other way; the % refers to the signal ratio.

The assay deals with Vitamin D3 receptor (Homo sapiens) (UniProt P11473). The assay is described as follows: qHTS assay to identify small molecule antagonists of the vitamin D receptor (VDR) signaling pathway (AID 743223). Particulars: VDR-UAS-bla HEK293T, beta-lactamase FRET ratio, 16 h; series mostly up to 61 µM. The text has this: U.S. Tox21 Program National Center for Advancing Translational Sciences [NCATS] NIH Chemical Genomics Center [NCGC] U.S. Environmental Protection Agency [EPA] National Institutes of Environmental Health Sciences [NIEHS] National Toxicology Program [NTP] U.S. Food and Drug Administration [FDA] Tox21 Assay Overview: The vitamin D receptor (VDR), a member of nuclear hormone receptor superfamily, plays a critical role in calcium homeostasis and bone metabolism. It is also involved in cell differentiation and growth, and thrombogenicity.
Vitamin D3 receptor (Homo sapiens), sequence (P11473 whole entry, looked up): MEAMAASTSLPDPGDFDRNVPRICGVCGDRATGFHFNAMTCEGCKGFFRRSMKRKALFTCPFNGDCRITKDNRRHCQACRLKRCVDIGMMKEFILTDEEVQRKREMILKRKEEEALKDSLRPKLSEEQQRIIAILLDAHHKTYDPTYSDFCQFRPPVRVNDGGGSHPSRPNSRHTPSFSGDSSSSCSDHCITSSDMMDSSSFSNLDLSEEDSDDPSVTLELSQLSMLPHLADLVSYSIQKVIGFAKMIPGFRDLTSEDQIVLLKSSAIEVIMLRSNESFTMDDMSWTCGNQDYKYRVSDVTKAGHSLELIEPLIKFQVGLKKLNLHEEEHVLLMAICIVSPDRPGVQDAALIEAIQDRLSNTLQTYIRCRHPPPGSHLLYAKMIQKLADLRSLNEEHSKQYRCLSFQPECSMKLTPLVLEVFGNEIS
Tox21 Assay Protocol Summary: VDR-bla cells were dispensed at 2,000 cells/5 uL of assay medium per well into black wall/clear-bottom 1536-well plates using a Multidrop Combi (Thermo Fisher Scientific, Waltham, MA) dispenser. After the assay plates were incubated at a 37C and 5% CO2 for 4 h, 23 nL of compounds dissolved in DMSO, positive controls or DMSO only was transferred to the assay plate by a Pintool station (Kalypsys, San Diego, CA), followed by addition of 1 uL of 1alpha, 25-Dihydroxy Vitamin D3 (3 nM, final concentration in the wells) using a Bioraptr Flying Reagent Dispenser (FRD) workstation (Beckman Coulter, Indianapolis, IN). The plates were incubated at 37C and 5% CO2 for 16 h, and then 1 uL of LiveBLAzerTM B/G FRET substrate was added using a Bioraptr FRD. The plates were incubated at room temperature for 2 h and fluorescence intensity was measured by an Envision plate reader (PerkinElmer, Shelton, CT).
`CC1(C)NC(=O)N(c2ccc([N+](=O)[O-])c(C(F)(F)F)c2)C1=O`: the outcome was inactive.
With `CC(=O)[C@@]1(O)CC[C@H]2[C@@H]3C[C@H](C)C4=CC(=O)C=C[C@]4(C)[C@@]3(F)[C@@H](O)C[C@@]21C` the entry was “inactive”; with `CC(C)=CCO`, “inactive”.
With `Cc1ccc(C(C)(C)C)cc1` the entry was “inactive”.
Turning to `C[C@]12C=CC(=O)C=C1CC[C@H]1[C@@H]3C[C@@H](O)[C@](O)(C(=O)CO)[C@@]3(C)C[C@H](O)[C@@]12F`, the outcome was inactive.
For `CC(=O)Oc1ccc(C(c2ccc(OC(C)=O)cc2)c2ccccn2)cc1`, the outcome was inactive.
The value for `C[N+](C)(C)CCO` was “inactive”.
With `CCO[Si](CCCNC(N)=O)(OCC)OCC` the entry was “inactive”; with `CCCCCC1C(=O)CCC1CC(=O)OC` (stereo not given), “inactive”.
Regarding `CC(=O)OC(C)C`, the outcome was inactive.
The value for `CN1CCOCC1` was “inactive”.
As to `CC1(C)O[C@@H]2C[C@H]3[C@@H]4C[C@H](F)C5=CC(=O)C=C[C@]5(C)[C@@]4(F)[C@@H](O)C[C@]3(C)[C@]2(C(=O)CO)O1`, the outcome was inactive.
With `Cc1ccc([N+](=O)[O-])c(C)c1` the entry was “inactive”.
With `CC(=O)Oc1c(C)c(C)c2c(c1C)CC[C@@](C)(CCC[C@H](C)CCC[C@H](C)CCCC(C)C)O2` the entry was “inactive”.
The value for `Nc1ccc(O)c(N)c1` was “inactive”.
For `CC(C)[N+](C)(CCOC(=O)C1c2ccccc2Oc2ccccc21)C(C)C`, the outcome was inactive.
For the compound `C[C@]12CC[C@@H]3c4ccc(O)cc4CC[C@H]3[C@@H]1CC[C@H]2O`, the result was inactive.
With `CCCCCCCCCCCCO` the entry was “inactive”.
The value for `[O-]/[N+](=N\O)c1ccccc1` was “inactive”.
With `c1ccc2cc3ccccc3cc2c1` the entry was “inactive”.
In the case of `O=C1CCc2ccccc2O1`, the outcome was inactive.
With `Cc1ccc(N)c([N+](=O)[O-])c1` the entry was “inactive”; with `CC(C)(Oc1ccc(Cl)cc1)C(=O)O`, “inactive”; with `OC[C@@H](O)[C@@H](O[C@@H]1O[C@H](CO)[C@H](O)[C@H](O)[C@H]1O)[C@H](O)[C@@H](O)CO`, “inactive”.
The value for `COCCOCCOCCO` was “inactive”.
Regarding `OC[C@H]1O[C@@H]2O[C@H]3[C@H](O)[C@@H](O)[C@@H](O[C@H]4[C@H](O)[C@@H](O)[C@@H](O[C@H]5[C@H](O)[C@@H](O)[C@@H](O[C@H]6[C@H](O)[C@@H](O)[C@@H](O[C@H]7[C@H](O)[C@@H](O)[C@@H](O[C@H]1[C@H](O)[C@H]2O)O[C@@H]7CO)O[C@@H]6CO)O[C@@H]5CO)O[C@@H]4CO)O[C@@H]3CO`, the result was inactive.
The value for `C=CCNCC=C` was “inactive”; that for `C[C@]12CC[C@@H]3c4ccc(O)cc4CC[C@H]3[C@@H]1CC[C@@H]2O` was “inactive”; that for `CC/C=C\C/C=C\C/C=C\CCCCCCCC(=O)O` was “inactive”.
`CCc1cccc2c3c([nH]c12)C(CC)(CC(=O)O)OCC3` (stereo not given): the result was inactive.
With `CC(=O)[C@H]1CC[C@H]2[C@@H]3CC=C4C[C@@H](O)CC[C@]4(C)[C@H]3CC[C@]12C`, the result was inactive.
Take `Cc1ccc(S(=O)(=O)O)cc1C`: the outcome was inactive.
Regarding `C1COCCN1`, the outcome was inactive.
The value for `COc1ccc2nc(N)sc2c1` was “inactive”; that for `CCCN1C=CN(C)C1` was “inactive”.
The value for `C=C[Si](OCCOC)(OCCOC)OCCOC` was “inactive”; that for `CC(=O)O[C@]1(C(C)=O)CC[C@H]2[C@@H]3C=C(C)C4=CC(=O)CC[C@]4(C)[C@H]3CC[C@@]21C` was “inactive”.
With `COC(=O)C(C)Oc1ccc(Oc2ncc(C(F)(F)F)cc2Cl)cc1` (stereo not given) the entry was “inactive”.
Regarding `CC[C@]12CCCN3CCc4c(n(c5ccccc45)[C@@](O)(C(=O)OC)C1)[C@@H]32`, the result was inactive.
With `Clc1ccc(Sc2cc(Cl)c(Cl)cc2Cl)cc1` the entry was “inactive”.

The values above are taken from PubChem BioAssay (Tox21).
